Measured values taken from PubChem BioAssay (NCI).
Compounds without any hit were thinned out: in the full panel of roughly 79,000, 15% have a hit. The source made the active and inactive calls. No stated cut-off is given here; in the data, active means growth inhibition above about 70%; inactive means the rest.

Key:
[1] = NCI Yeast Anticancer Drug Screen. Data for the rad52 strain (AID 147);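 further: 0% = growth of vehicle-treated control cultures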; conditions: S. cerevisiae rad52 mutant growth inhibition, active compounds read high
Outline: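 The repair-mutant yeast strain was incubated with compounds, then growth was read and inhibition derived relative to vehicle.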

[2] = NCI Yeast Anticancer Drug Screen. Data for the wt1 strain (AID 149);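 further: 0% = growth of vehicle-treated wt1 cultures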; conditions: S. cerevisiae wt1 strain (SPY 50644) growth inhibition, active compounds read high
Outline: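 wt1 strain grown with compound or vehicle; inhibition taken from the growth difference.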

[3] = NCI Yeast Anticancer Drug Screen. Data for the rad50EPP+ strain (AID 151);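 further: 0% = growth of vehicle-treated control cultures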; conditions: S. cerevisiae rad50 mutant strain, active compounds read high
Outline: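 Vehicle-normalised growth inhibition; rad50EPP+ yeast strain, altered in DNA damage repair, compound-treated.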

[4] = NCI Yeast Anticancer Drug Screen. Data for the mgt1 strain (AID 153); conditions: S. cerevisiae mgt1 mutant growth inhibition, active compounds read high
Outline: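 Vehicle-normalized growth inhibition is determined in mgt1 yeast, a strain selected for a defined alteration in DNA repair or cell cycle control.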

[5] = NCI Yeast Anticancer Drug Screen. Data for the rad50 strain (AID 155);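 further: 0% = growth of vehicle-only cultures of the same strain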; conditions: S. cerevisiae rad50 strain growth inhibition, active compounds read high
Outline: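 DNA repair mutant yeast, compound exposure, growth read-out; inhibition is taken relative to vehicle.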

[6] = NCI Yeast Anticancer Drug Screen. Data for the mec2-1 strain (AID 157); conditions: S. cerevisiae mec2-1 strain, active compounds read high
Outline: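 Mutant yeast (mec2-1) grown with compound; growth inhibition relative to vehicle control reported.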

[7] = NCI Yeast Anticancer Drug Screen. Data for the rad14 strain (AID 159);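 further: 0% = growth of vehicle-treated control cultures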; conditions: S. cerevisiae rad14 strain growth inhibition, active compounds read high
Outline: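 DNA repair-defective yeast, compound-exposed; % growth inhibition derived by comparison with vehicle-treated controls.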

[8] = NCI Yeast Anticancer Drug Screen. Data for the sgs1 mgt1 strain (AID 161);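 further: 0% = growth of cultures given vehicle only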; conditions: S. cerevisiae sgs1 mgt1 strain, active compounds read high
Outline: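 Growth of a repair-deficient yeast mutant was monitored after compound treatment and expressed as inhibition relative to vehicle-treated cultures.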

[9] = NCI Yeast Anticancer Drug Screen. Data for the CLN2oe strain (AID 163);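 further: 0% = growth of vehicle-only control cultures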; conditions: S. cerevisiae CLN2oe strain, active compounds read high
Outline: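 Compounds are applied to yeast harbouring a defined cell-cycle control change; reduced growth compared with vehicle-treated controls gives the value.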

[10] = NCI Yeast Anticancer Drug Screen. Data for the cln2 rad14 strain (AID 165);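 further: 0% = growth equal to vehicle treated cultures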; conditions: S. cerevisiae cln2 rad14 strain, active compounds read high
Outline: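 Readout is yeast growth inhibition versus vehicle-treated controls, using a strain with cln2 and rad14 alterations exposed to compound.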

[11] = NCI Yeast Anticancer Drug Screen. Data for the bub3 strain (AID 167); conditions: S. cerevisiae bub3 mutant strain, active compounds read high
Outline: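 In this screen, a yeast mutant lacking normal mitotic checkpoint function is challenged with compound. Relative growth versus vehicle gives the inhibition value.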

[12] = NCI Yeast Anticancer Drug Screen. Data for the wt2 strain (AID 169);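 further: 0% = growth of vehicle-treated yeast cultures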; conditions: S. cerevisiae wt2 strain growth inhibition, active compounds read high
Outline: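 Against vehicle-treated controls, the growth of yeast exposed to each compound was compared, and the inhibition was recorded.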

[13] = NCI Yeast Anticancer Drug Screen. Data for the mlh1 strain (AID 171);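 further: 0% = growth of vehicle-treated control cultures of the same strain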; conditions: S. cerevisiae mlh1 strain growth inhibition, active compounds read high
Outline: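 Measured: yeast growth. Reference: vehicle-treated controls. Organism: strain with a defined alteration affecting DNA damage repair or cell cycle control, treated with compound.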

[14] = NCI Yeast Anticancer Drug Screen. Data for the sgs1 strain (AID 173);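 further: 0% = growth of vehicle-only control cultures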; conditions: S. cerevisiae sgs1 mutant, active compounds read high
Outline: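 Each compound was added to cultures of the altered yeast strain. Growth was recorded, and inhibition was derived by comparison with vehicle controls.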

[15] = NCI Yeast Anticancer Drug Screen. Data for the rad18 strain (AID 177); conditions: S. cerevisiae rad18 mutant growth inhibition, active compounds read high
Outline: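 Vehicle-treated cultures served as the baseline for scoring compound-induced growth inhibition in DNA-repair-mutant yeast.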

[16] = at 5.0 µM (retest, dose inferred, filed as 0.5)
[17] = at 50.0 µM (retest, dose inferred, filed as 5.0)

Measured: growth inhibition

O=C(CN(c1ccccc1)c1ccccc1)n1nnc2ccccc21
inactive: [1]; at 1.2 µM 18% | [1]; at 3.7 µM 20% | [1]; at 11.0 µM 14% | [1]; at 33.0 µM 39% | [2]; at 1.2 µM 10% | [2]; at 3.7 µM -11% | [2]; at 11.0 µM -19% | [2]; at 33.0 µM 0% | [3]; at 1.2 µM 15% | [3]; at 3.7 µM 7% | [3]; at 11.0 µM 15% | [3]; at 33.0 µM 42% | [4]; at 1.2 µM 6% | [4]; at 3.7 µM -20% | [4]; at 11.0 µM -10% | [4]; at 33.0 µM 9% | [5]; at 1.2 µM -9% | [5]; at 3.7 µM -7% | [5]; [16] -1% | [5]; at 11.0 µM 14% | [5]; at 33.0 µM 28% | [6]; at 1.2 µM -9% | [6]; at 3.7 µM 0% | [6]; [16] -6% | [6]; at 11.0 µM 13% | [6]; at 33.0 µM 23% | [6]; [17] 23% | [7]; at 1.2 µM -19% | [7]; at 3.7 µM -18% | [7]; at 11.0 µM -18% | [7]; at 33.0 µM 2% | [8]; [16] -15% | [8]; [17] 36% | [8]; at 50.0 µM 47.7% | [9]; at 1.2 µM 8% | [9]; at 3.7 µM -9% | [9]; at 11.0 µM -9% | [9]; at 33.0 µM 4% | [9]; at 100.0 µM 69% | [10]; [16] -2% | [10]; [17] -29% | [10]; at 50.0 µM 52.2% | [11]; at 1.2 µM -21% | [11]; at 3.7 µM -19% | [11]; [16] -42% | [11]; at 11.0 µM -35% | [11]; at 33.0 µM -19% | [12]; at 1.2 µM -7% | [12]; at 3.7 µM 8% | [12]; at 11.0 µM -6% | [12]; at 33.0 µM 6% | [13]; at 1.2 µM 9% | [13]; at 3.7 µM 6% | [13]; at 11.0 µM 13% | [13]; at 33.0 µM 36% | [14]; at 1.2 µM 19% | [14]; at 3.7 µM 16% | [14]; at 11.0 µM 14% | [14]; at 33.0 µM 32% | [15]; at 1.2 µM 6% | [15]; at 3.7 µM 14% | [15]; at 11.0 µM 6% | [15]; at 33.0 µM 30%
active: [1]; at 100.0 µM 85% | [2]; at 100.0 µM 82% | [3]; at 100.0 µM 71% | [4]; at 100.0 µM 88% | [5]; [17] 76% | [5]; at 50.0 µM 74.5% | [5]; at 100.0 µM 84% | [6]; at 50.0 µM 78.6% | [6]; at 100.0 µM 85% | [7]; at 100.0 µM 85% | [11]; [17] 84% | [11]; at 50.0 µM 74.4% | [11]; at 100.0 µM 76% | [12]; at 100.0 µM 80% | [13]; at 100.0 µM 86% | [14]; at 100.0 µM 90% | [15]; at 100.0 µM 90%
